Assay results taken from PubChem BioAssay AID1159580 (chemical genetic matrix, 2015).
Values joined by “and” are separate entries in the source; they are usually repeats but may differ in a detail not shown here. Identical values can stand only once. About 2,000 (36%) of roughly 5,500 compounds were called active. Roughly 18% stayed inconclusive and do not appear here. Cut-off read from the data, not from the text of the source: active = normalized growth mostly below about 0.91 (no sharp cut-off); inconclusive = no clear call, values can overlap the other calls; inactive = mostly above about 0.92. The list shows a part of the results.

Assay: chemical genetic growth profiling, strain panel (AID 1159580);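 note: tested at 20 µM; growth read once vehicle control cultures reached saturation at 30 °C; 1 = growth at the plate median or of vehicle wells; lower values mean less growth of the strain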
Conditions: S. cerevisiae deletion strains, growth OD

Measured: normalized growth

CC[C@H](/C=C/C(C)C1CCC2C3CCC4=CC(=O)CC[C@]4(C)C3CC[C@]12C)C(C)C (some centres not stated)
inactive: locus YBR021W, strain FUR4, hits give low values 1.01 | locus YBR229C, strain ROT2, hits give low values 1 | locus YCL029C, strain bik1, hits give low values 1.02 | locus YDL035C, strain GPR1, hits give low values 1.02 | locus YDL074C, strain BRE1, hits give low values 1.02 | locus YDL101C, strain DUN1, hits give low values 1.01 | locus YDL134C, strain PPH21, hits give low values 1.03 | locus YDL185W, strain tfp1, hits give low values 1.01 | locus YDL192W, strain arf1, hits give low values 1 | locus YDR101C, strain arx1, hits give low values 1.01 | locus YDR162C, strain NBP2, hits give low values 1.03 | locus YDR318W, strain mcm21, hits give low values 1 | locus YDR388W, hits give low values 1.01 | locus YDR502C, strain sam2, hits give low values 1.02 | locus YEL061C, strain CIN8, hits give low values 1 | locus YER110C, hits give low values 1 | locus YER155C, strain BEM2, hits give low values 1.01 | locus YER167W, strain BCK2, hits give low values 1.02 | locus YGL078C, strain dbp3, hits give low values 1.01 | locus YGL086W, strain mad1, hits give low values 0.997 | locus YGL248W, strain PDE1, hits give low values 1.02 | locus YGR078C, strain PAC10, hits give low values 1.03 | locus YGR135W, strain pre9, hits give low values 1 | locus YGR252W, strain gcn5, hits give low values 1.01 | locus YHR030C, strain SLT2, hits give low values 1.01 and 1.1 | locus YHR079C, strain IRE1 (second series), hits give low values 0.991 | locus YHR079C, strain IRE1, hits give low values 1.07 | locus YHR094C, strain hxt1, hits give low values 0.99 | locus YHR129C, strain ARP1, hits give low values 1.01 | locus YHR200W, strain rpn10, hits give low values 1 | locus YIL066C, strain RNR3, hits give low values 1.03 | locus YIL073C, strain SPO22, hits give low values 1.05 | locus YIL125W, strain kgd1, hits give low values 1.01 | locus YIR030C, strain dcg1, hits give low values 1 | locus YJL095W, strain BCK1, hits give low values 1.02 and 1.05 | locus YJL134W, strain LCB3, hits give low values 1.01 | locus YJL168C, strain set2, hits give low values 1 | locus YJL187C, strain SWE1 (second series), hits give low values 1.02 | locus YJR043C, strain POL32, hits give low values 1.03 | locus YJR066W, strain TOR1, hits give low values 0.985 | locus YJR075W, strain HOC1, hits give low values 1.02 | locus YKL009W, strain mrt4, hits give low values 1.04 | locus YKL068W, hits give low values 1.01 | locus YKL085W, strain MDH1 (second series), hits give low values 1.01 | locus YKL085W, strain MDH1, hits give low values 1.01 | locus YKL190W, strain CNB1, hits give low values 1.01 | locus YKR001C, strain vps1, hits give low values 1.02 | locus YLR039C, strain RIC1, hits give low values 1.07 | locus YLR058C, strain SHM2, hits give low values 1.01 | locus YLR102C, strain apc9, hits give low values 0.999 | locus YLR113W, strain HOG1, hits give low values 1.04 | locus YLR262C, strain YPT6, hits give low values 1.06 | locus YLR268W, strain sec22, hits give low values 1.02 | locus YLR330W, strain CHS5, hits give low values 1.01 | locus YLR342W, strain FKS1 (second series), hits give low values 0.996 | locus YLR371W, strain rom2, hits give low values 1.02 | locus YLR418C, strain cdc73, hits give low values 1.01 | locus YML016C, strain PPZ1, hits give low values 1 | locus YML032C, strain rad52, hits give low values 1.01 | locus YML124C, strain tub3, hits give low values 1 | locus YMR078C, strain ctf18, hits give low values 1 | locus YMR223W, strain ubp8, hits give low values 1.01 | locus YMR263W, strain SAP30, hits give low values 1.01 | locus YMR307W, strain GAS1, hits give low values 1.04 | locus YNL067W, strain RPL9B, hits give low values 1.02 | locus YNL153C, strain GIM3, hits give low values 1.01 | locus YNL183C, strain NPR1, hits give low values 0.996 | locus YNL233W, strain BNI4, hits give low values 1.02 | locus YNL250W, strain rad50, hits give low values 1 | locus YNL271C, strain bni1, hits give low values 1.01 | locus YNL298W, strain CLA4, hits give low values 1 | locus YNL307C, strain MCK1, hits give low values 1.01 | locus YNL322C, strain KRE1, hits give low values 1.02 | locus YNR052C, strain pop2, hits give low values 1.01 | locus YOL006C, strain TOP1, hits give low values 1.13 | locus YOL012C, strain htz1 1.25 | locus YOL147C, strain pex11, hits give low values 1 | locus YOR061W, strain CKA2, hits give low values 1.01 | locus YOR069W, strain VPS5, hits give low values 1.01 | locus YOR136W, strain idh2, hits give low values 1 | locus YOR144C, strain elg1, hits give low values 0.994 | locus YOR184W, strain ser1, hits give low values 0.999 | locus YOR231W, strain MKK1, hits give low values 1.08 | locus YOR316C, strain cot1, hits give low values 1 | locus YPL055C, strain LGE1, hits give low values 1.04 | locus YPL241C, strain CIN2, hits give low values 1.01 | locus YPL256C, strain CLN2, hits give low values 1.03 | locus YPR119W, strain clb2, hits give low values 1 | locus YPR141C, strain kar3, hits give low values 1.01 | locus YPR163C, strain tif3, hits give low values 1.01 | locus YPR167C, strain met16, hits give low values 1.03 | strain wtn01, hits give low values 0.992
